In PubChem BioAssay AID493034 (The Scripps Research Institute Molecular Screening Center, 2011) one finds inhibition data, which are given here for 86 compounds.

Screen size: about 2,400 compounds; about 2,200 (92%) were called active. So high a share suggests a set chosen from earlier hits. This is one part of the list. Unmarked numbers belong to inactive results.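 The calls were made as follows: active = mean inhibition over triplicate runs exceeds the cutoff derived for the earlier primary screen (cut at about 25% in these data); inactive = the rest.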

Broadly, the inhibition is the change of the read-out against control, counted positive when it falls.

The target in this assay is Platelet-activating factor acetylhydrolase IB subunit alpha2 (Homo sapiens) (UniProt P68402). Put plainly: PAFAH1B2 inhibitors, confirmation, biochemical, fluorescence polarization, FP-rhodamine probe, triplicate (AID 493034).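 Also: 0% = enzyme with DMSO and 100% = wells lacking PAFAH1B2 protein; inhibitors lower polarization by leaving the probe unbound.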 To be noted: recombinant PAFAH1B2, FP-rhodamine probe fluorescence polarization; at 3.39 µM; stronger effect = higher value. (In general: In fluorescence polarisation assays a small probe gives low polarisation when free and higher when bound to something large.)
Platelet-activating factor acetylhydrolase IB subunit alpha2 (Homo sapiens), sequence (P68402 whole entry, looked up): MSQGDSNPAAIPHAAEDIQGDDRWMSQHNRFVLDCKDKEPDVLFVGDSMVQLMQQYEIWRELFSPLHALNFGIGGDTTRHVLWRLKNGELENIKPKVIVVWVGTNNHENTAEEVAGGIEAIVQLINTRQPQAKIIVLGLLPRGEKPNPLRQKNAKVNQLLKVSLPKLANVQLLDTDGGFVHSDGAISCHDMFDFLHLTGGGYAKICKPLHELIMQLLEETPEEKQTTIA
As for `CCc1cccc(Nc2cnn(C34C[C@@H]5C[C@@H](CC(CC(=O)O)(C5)C3)C4)c(=O)c2Cl)c1`, the inhibition is 20.4%.
For `Cc1ccc(S(=O)(=O)N2CCN(C(=S)NCCc3ccccc3)CC2)cc1` the value was 34.8% (active).
Regarding `CC1CCN(S(=O)(=O)c2ccc(NC(=O)CSc3nnnn3C)cc2)CC1`, the inhibition is 33.1% (active).
In the case of `O/N=C/c1ccc2ccccc2c1`, the inhibition is 43.9% (active).
`O=C(O)CC/C(=C\c1ccc(N2CCOCC2)c([N+](=O)[O-])c1)c1nc2ccccc2s1`: the inhibition was 91.2% (active).
As to `NC(=O)c1c(NC(=O)CN2CCN(S(=O)(=O)c3ccccc3)CC2)sc2c1CCC2`, the inhibition was 1.51%.
On to `CCOC(=O)Cc1csc(NC(=O)CSc2nc(-c3ccccc3)c(C#N)c(=O)[nH]2)n1`, for which the inhibition is 63.6% (active).
With `CCC[C@@H]1CCCO[C@@](C(=O)NCc2ccccn2)(C(F)(F)F)C1`, the inhibition is 20%.
Turning to `CC(C)c1ccc(C(C)NCCS(=O)(=O)c2ccc(Cl)cc2)cc1` (stereo unspecified), the inhibition is 18.1%.
Consider `CC(=O)NC(Cc1c[nH]c2ccccc12)C(=O)OCC(=O)N1CCN(S(=O)(=O)c2ccc(Cl)cc2)CC1` (stereo unspecified), for which the inhibition was 84.9% (active).
Take `O=[N+]([O-])c1cc(C2Nc3cccc4cccc(c34)N2)ccc1Cl`: the inhibition was -0.07%.
Consider `COc1ccc(/C=C\C(=O)CC(O)(c2ccccc2)C(F)(F)F)cc1` (stereo unspecified), for which the inhibition was 21.6%.
For `CCCCNC(=O)Oc1ccc(C(=O)N2c3ccccc3NC(=O)C2C)cc1` (stereo unspecified) the value was 41.2% (active).
Regarding `O=c1[nH]c(CSc2nc3ccccc3s2)nc2ccccc12`, the inhibition was 16.8%.
As to `CC(C(=O)O)N1C(=O)C2C3CC(C2C1=O)C1C(c2ccccc2)c2sc(=O)[nH]c2SC31` (stereo unspecified), the inhibition was 43.1% (active).
For `O=S(=O)(NC(=NCCc1ccc(Cl)cc1)c1ccccc1Cl)c1cccs1`, the inhibition is 110% (active).
Regarding `Cc1ccc([N+](=O)[O-])c(-c2n[nH]c(=S)n2-c2cccc(Cl)c2)c1`, the inhibition is 24%.
In the case of `Cc1c(N=C2C=C(Br)C(=O)C(Br)=C2)c(=O)n(-c2ccccc2)n1C`, the inhibition is 20.8%.
As for `CN(Cc1cccs1)C(=O)CCNS(=O)(=O)c1ccc(Br)cc1`, the inhibition is 21.4%.
Consider `O=C1C(=O)C(c2ccccc2)C(=O)C1c1ccccc1` (stereo unspecified), for which the inhibition was 25.4% (active).
For `O=C(NCCSc1ncc(-c2ccc(F)cc2)[nH]1)c1ccc2c(c1)OCO2`, the inhibition was 20.8%.
For the compound `CC(NC(=O)c1ccc([N+](=O)[O-])o1)C12CC3CC(CC(C3)C1)C2` (stereo unspecified), the inhibition is 18%.
For the compound `CC(NC(=O)CN1C(=O)NC(Cc2ccccc2)(Cc2ccccc2)C1=O)C12CC3CC(CC(C3)C1)C2` (stereo unspecified), the inhibition is 71.1% (active).
With `Cc1ccc(O)c(N=Cc2cc(Cc3ccccc3)cc([N+](=O)[O-])c2O)c1`, the inhibition was 20.2%.
Regarding `CCOc1cc2[nH]c(=O)n(CCCC(=O)NCc3ccc(OC)cc3)c(=O)c2cc1OCC`, the inhibition is 3.79%.
For `Cn1c(=S)[nH]c2sc3c(c2c1=O)CCC(C(C)(C)C)C3` (stereo unspecified), the inhibition was 41.1% (active).
For `NNC(=S)NC1CCCCCCCCCCC1` the value was 47.2% (active).
For `O=C(COC(=O)C1(c2ccc(F)cc2)CCCC1)N1CCN(C(=O)c2ccco2)CC1` the value was 20.3%.
Regarding `CCOc1cc(/C=C(/C#N)c2ccc(Cl)cc2)cc(Cl)c1OCC(=O)O`, the inhibition is 42.5% (active).
Consider `O=C(O)CCN1C(=O)C2C3CC(C2C1=O)C1C(c2ccccc2)c2sc(=O)[nH]c2SC31` (stereo unspecified), for which the inhibition was 79.6% (active).
Turning to `O=c1c2c(nc3cc(-c4ccc(Cl)cc4)[nH]n13)CCS2`, the inhibition is 11.7%.
As for `COc1ccc(N2CCN(C(=O)CCNC(=O)c3ccc(C(C)(C)C)cc3)CC2)cc1`, the inhibition was 62.3% (active).
Turning to `O=C(O)C/C(=C\c1cc2c(cc1Br)OCO2)c1nc2ccccc2s1`, the inhibition is 22.2%.
For the compound `O=c1[nH]c2cc(Cl)ccc2c(O)c1-c1cccc(Oc2ccccc2)c1`, the inhibition was 27.1% (active).
`Cc1ccccc1C(=O)c1cccn1CC(=O)NCc1ccc(Cl)cc1`: the inhibition was 23.1%.
Consider `O=C(O)c1cc(NC(=S)NC(=O)C(c2ccccc2)c2ccccc2)ccc1Cl`, for which the inhibition is 20.9%.
On to `N#Cc1c(NC(=O)Cn2c(=O)oc3ccccc32)oc(-c2ccccc2)c1-c1ccccc1`, for which the inhibition was 45% (active).
As to `Cc1c(C(=O)N2CCOCC2)cc(C(C)(C)C)n1-c1ccccc1`, the inhibition is 41% (active).
In the case of `CN(C(=O)Cc1c(C(=O)O)n(C)c2ccccc12)c1ccc(Cl)cc1`, the inhibition is 41.1% (active).
On to `O=C1OC[C@@H]2CCCN2C(=O)[C@H](CC(=O)N(CCO)Cc2ccccc2)C/C=C\C[C@H]1Cc1ccc(F)cc1`, for which the inhibition is 33.2% (active).
On to `Cc1ccc(Sc2ccc(/C=C3/C(=O)NN(c4ccccc4)C3=O)o2)cc1`, for which the inhibition is 73.8% (active).
For `O=C1OC[C@H]2CCCN2C(=O)[C@@H](CC(=O)N(CCO)Cc2ccccc2)C/C=C\C[C@@H]1Cc1ccc(F)cc1` the value was 27.5% (active).
For `ONC(=Nc1ccc(Cl)cc1)c1ccccc1` the value was 23.1%.
For `COc1cc(/C=C(\CCC(=O)O)c2nc3ccccc3s2)ccc1OCC(=O)Nc1c(Cl)cccc1Cl`, the inhibition was 57.7% (active).
In the case of `N#C/C(=C/c1cn[nH]c1-c1ccc(Br)cc1)C(=O)O`, the inhibition is 20.3%.
As for `CCN(Cc1ccccc1)c1ccc(/C=N/NS(=O)(=O)c2cccc([N+](=O)[O-])c2)cc1`, the inhibition is 63.5% (active).
On to `Cc1ccc(NC(=O)O/N=C/c2ccc(Br)cc2)cc1`, for which the inhibition is 15.5%.
For `NC(=S)N=Nc1c(O)n(CCCl)c2ccc(Br)cc12` the value was 30.4% (active); for `O=C(O)c1[nH]c2ccccc2c1C(c1cccc(O)c1)c1c(C(=O)O)[nH]c2ccccc12`, 80.5% (active).
For `C[C@H](NC(=O)c1nc[nH]c1C(=O)NCC(=O)OCc1ccccc1)c1ccccc1` the value was 23.8%; for `O=C(Cc1ccc(Br)cc1)c1ccc(O)cc1O`, 70.8% (active).
For `CCc1ccc2[nH]c(O)c(N=NC3=NC(=O)CS3)c2c1` the value was 22.3%; for `CCc1ccc2nc3sc(C(=O)Nc4nnc(CC)s4)c(N)c3cc2c1`, 19.1%; for `Cc1ccc(C)c(NC(=O)CN(C)C(=O)c2ccc3[nH]c4c(c3c2)CC(C)CC4)c1` (stereo unspecified), 29.8% (active).
In the case of `Cc1ccc(S(=O)(=O)N2[C@@H](c3ccc(C(C)(C)C)cc3)C(C(=O)O)=CC[C@H]2c2ccc(C(C)C)cc2)cc1`, the inhibition is 89.3% (active).
For `CC1CCN(S(=O)(=O)c2ccc(NC(=O)[C@@H]3CCCC[C@@H]3C(=O)O)cc2)CC1`, the inhibition was 39.3% (active).
Take `CCN(Cc1ccccc1)C(=O)COC(=O)c1cc(S(=O)(=O)Nc2ccccc2OC)ccc1O`: the inhibition is 23.2%.
For `O=S(=O)(Nc1ncccn1)c1ccc(NC(=S)NCCc2ccc(Cl)cc2)cc1` the value was 36.6% (active); for `CC(C)(C)c1ccc(C2=CC(c3ccccc3F)n3ncnc3N2)cc1` (stereo unspecified), 15.1%; for `CC(OC(=O)C1=COCCO1)C(=O)Nc1ncc(Cl)cc1Cl` (stereo unspecified), 3.49%.
Take `CC(C(=O)Nc1ccccc1-c1ccccc1)N1CCN(S(=O)(=O)c2ccccc2)CC1` (stereo unspecified): the inhibition was 22%.
`C[C@H](CO)N1C[C@H](C)[C@@H](CN(C)C(=O)Nc2ccc(C(F)(F)F)cc2)Oc2c(NC(=O)Nc3ccc4c(c3)OCO4)cccc2C1=O`: the inhibition is 44.2% (active).
For `O=C(O)c1ccn2c(C(=O)c3ccccc3)c(-c3ccccc3)cc2c1` the value was 27.1% (active).
With `O=C(NCc1ccc(Cl)cc1)C(=O)NCC1OCCN1S(=O)(=O)c1cc(F)ccc1F` (stereo unspecified), the inhibition was 20.3%.
Turning to `NC1=NC(=O)/C(=C/c2cn(CCC(=O)O)nc2-c2ccc(F)cc2)S1`, the inhibition is 38.2% (active).
For the compound `CC(=O)c1sc(NC(=O)C2(F)C(F)(F)C(F)(F)C(F)(F)C(F)(F)C2(F)F)nc1C`, the inhibition is 28.6% (active).
Turning to `C[C@H](CO)N1C[C@H](C)[C@@H](CN(C)C(=O)Nc2ccc(C(F)(F)F)cc2)Oc2c(NC(=O)Nc3ccccc3)cccc2C1=O`, the inhibition was 42.3% (active).
As to `COC(=O)c1cc(NS(=O)(=O)c2ccc(N3CCCCCC3)c([N+](=O)[O-])c2)cc(C(=O)OC)c1`, the inhibition was 23.8%.
For `CCCCn1c(N)c(N(CC(C)C)C(=O)CN2C(=O)NC3(CCC(C(C)(C)CC)CC3)C2=O)c(=O)[nH]c1=O` (stereo unspecified) the value was 16.4%; for `CCCC(=O)Nc1sc(-c2ccccc2)c(-c2ccccc2)c1C(=O)O`, 43.5% (active); for `Cc1nc(-c2cccc(S(=O)(=O)N3CCC(C)CC3)c2)cs1`, 23.7%.
For `CC(C)(C)[C@H]1COC(=O)[C@@H](Cc2ccc(F)cc2)C/C=C\C[C@@H](CC(=O)N[C@H](CO)Cc2ccccc2)C(=O)N1` the value was 62.1% (active); for `Cc1ccc(S(=O)(=O)N2[C@@H](c3ccc(Br)cc3)C(C(=O)O)=CC[C@H]2c2ccc(C(C)C)cc2)cc1`, 93.5% (active); for `N#CC(=C1C=CC(=NO)C(Cl)=C1)c1ccc(Cl)cc1`, 29.9% (active).
Take `Nc1n[nH]c2c1C1(CCCCC1)Cc1ccccc1-2`: the inhibition was 22%.
As to `CC(Sc1ccc(Cl)cc1)C(=O)Nc1ccc(S(=O)(=O)N2CCOCC2)cc1` (stereo unspecified), the inhibition was 20%.
As for `Cc1ccc(S(=O)(=O)N2CCC(=O)N(C(COC(=O)Nc3ccccc3)Cc3ccccc3)CC2)cc1` (stereo unspecified), the inhibition is 32.5% (active).
Turning to `O=[N+]([O-])c1cc(-c2csc(NCCc3nc4cc(C(F)(F)F)ccc4n3CCCO)n2)ccc1Cl`, the inhibition was 14.9%.
As to `COC(=O)c1c(NC(=O)C2C3CCC(O3)C2C(=O)O)sc2c1CCCCCC2` (stereo unspecified), the inhibition was 39.5% (active).
For `Cc1ccc(S(=O)(=O)Nc2ccc(Cl)cc2C(=O)c2ccc(F)cc2)cc1` the value was 27.2% (active); for `COc1ccc(CCN(C)Cc2c(O)ccc3cc(Br)ccc23)cc1OC`, 14.9%; for `Cc1ccc(S(=O)(=O)n2oc(=O)c(C3CCCCC3)c2N)cc1`, 23.5%.
As to `CC1CCN(S(=O)(=O)c2ccc(N/N=C(/C#N)C(N)=O)cc2)CC1`, the inhibition is 27.9% (active).
As for `COc1ccc(/C=C2\SC(=O)N(CCCC(=O)Nc3cc(Cl)ccc3C(=O)O)C2=O)cc1`, the inhibition is 40.3% (active).
Take `Cc1ccc(-n2cccc2/C=C2\C(=N)N3N=C(c4ccco4)SC3=NC2=O)cc1`: the inhibition was 38.1% (active).
As for `Cc1ccc(SCc2[nH]nc3c2C2(CCSCC2)C(C#N)=C(N)O3)cc1`, the inhibition was 32.9% (active).
